Assay [1] relates to Plasmodium falciparum Sir2 (PF13_0152, Sir2A). The assay can be described thus: Plasmodium falciparum Sir2A binding compounds – biochemical, small-molecule microarray, 635 nm fluorescence, primary screen (AID 1098).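 Note: score merges spot fluorescence intensity with its signal-to-noise ratio.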 To be noted: fluorescence 635 nm, higher = more signal.
Assay [2] can be described thus: probe aDKK1 binding to arrayed compounds – biochemical, biotinylated probe, 635/667 nm fluorescence, primary screen (AID 1099).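 Note: score merges 667nm spot fluorescence with signal to noise across triplicate slides.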 The settings on record: small-molecule microarray, higher = more signal.
Assay [3] can be described thus: probe aCHRDL2 binding to arrayed compounds – biochemical, biotinylated probe, 635/667 nm fluorescence, primary screen (AID 1100). To be noted: small-molecule microarray, higher = more signal.
Assay [4] is described as follows: change in splice reporter luminescence, either direction, cell-based, HEK293, spliceosome inhibition project, primary screen (AID 1101).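 Note: HEK293 cells carrying a splicing-competent luciferase reporter gene; test concentration not given here.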 The settings on record: HEK293 splicing luciferase reporter, 24 h, higher = more signal, called active from +8 up or from −8 down. A general note: Reporter assays use an easily measured gene product as a stand-in for the process of interest.

Assay [5] addresses Fibroblast growth factor 10 (Homo sapiens) (UniProt O15520). The assay is described as follows: compounds binding fibroblast growth factor 10 – biochemical, small-molecule microarray, 635 nm fluorescence, primary screen (AID 1102). To be noted: FGF10 binding, fluorescence 635 nm, higher = more signal.
Assay [6] has as its system glycogen synthase kinase-3 (GSK3A per assay name; protocol says GSK3B). The assay can be described thus: compounds binding glycogen synthase kinase-3 – biochemical, small-molecule microarray, 635 nm fluorescence, GSK3A, primary screen (AID 1103). Note: the record names both GSK3A and GSK3B. The settings on record: fluorescence 635 nm, higher = more signal.
Assay [7] addresses Epidermal growth factor receptor (Homo sapiens) (UniProt P00533). The assay is described as follows: compounds binding epidermal growth factor receptor – biochemical, small-molecule microarray, 635 nm fluorescence, primary screen (AID 1104).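 Note: score merges 667 nm emission intensity with spot signal to noise over triplicate slides.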 To be noted: EGFR binding, higher = more signal.
Assay [8] has as its target Follistatin-related protein 3 (Homo sapiens) (UniProt O95633). The assay can be described thus: compounds binding follistatin-related protein 3 – biochemical, small-molecule microarray, 635 nm fluorescence, primary screen (AID 1105).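 Note: score merges emission near 667 nm and signal to noise per printed spot across three slides.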 The settings on record: FSTL3 binding, higher = more signal.
The target of assay [9] is Dickkopf-related protein 1 (Homo sapiens) (UniProt O94907). The assay can be described thus: small molecules binding DKK1 protein – biochemical, small-molecule microarray, 635 nm fluorescence scan, primary screen (AID 1106).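 Note: score merges emission near 667 nm with signal to noise over three replicate slides.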 The settings on record: higher = more signal.
Assay [10] concerns Inhibin beta A chain (activin A). The assay is described as follows: small molecules binding activin A – biochemical, small-molecule microarray, 635 nm fluorescence scan, primary screen (AID 1107).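 Note: mouse activin A protein probed at 4.33 µg/mL on printed slides; score merges bound-protein fluorescence near 667 nm with spot signal-to-noise.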 To be noted: INHBA, higher = more signal.
Assay [11] concerns Human papillomavirus type 1a protein E7 (residues 44-93). The assay can be described thus: small molecules binding HPV E7 44-93 – biochemical, small-molecule microarray, residues 44-93, 635 nm fluorescence, primary screen (AID 1108).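 Note: E7 fragment applied at 1 µg/mL in TBST for 1 h at 4 C; score combines spot fluorescence with its signal to noise ratio.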 The settings on record: fluorescence 635 nm, higher = more signal.
Assay [12] can be described thus: hepatitis C replication reporter changes, two-sided – Huh7 cells, luciferase reporter, HCV replication inhibitor project, primary screen (AID 1109).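 Note: huh7 hepatoma cells harbouring a luciferase neomycin HCV replicon reporter; luciferase luminescence as measure of HCV replicon replication; test concentration not given here.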 The settings on record: Huh7 HCV replicon luciferase reporter, 48 h; higher = more signal.
Assay [13] has as its target Left-right determination factor 2 (Homo sapiens) (UniProt O00292). The assay is described as follows: small molecules binding LEFTY2 protein – biochemical, small-molecule microarray, 635 nm fluorescence scan, primary screen (AID 1110). The settings on record: higher = more signal.
In assay [14] the target is Calmodulin-1 (Homo sapiens) (UniProt P0DP23). The assay is described as follows: small molecules binding calmodulin-1 with EGTA – biochemical, small-molecule microarray, Cy5-labelled CALM1, profiling panel (AID 1111).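 Note: labelled calmodulin applied in Tris saline Tween buffer holding calcium plus EGTA and DTT.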 The settings on record: Cy5-CALM1 binding fluorescence, higher = more signal.
The target is the same in assay [15]. The assay can be described thus: small molecules binding Ca-loaded calmodulin-1 – biochemical, small-molecule microarray, Cy5-labelled CALM1, plus calcium, artefact control for SMM control-protein annotation, profiling panel (AID 1112).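 Note: score merges spot fluorescence with signal to noise from triplicate slides.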 To be noted: Cy5-CALM1 binding fluorescence, higher = more signal.
Assay [16] in a line: probe aWnt5a binding to arrayed compounds – biochemical, biotinylated probe, 635/667 nm fluorescence, primary screen (AID 1113).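 Note: score merges 667 nm fluorescence intensity with signal-to-noise per printed feature.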 To be noted: small-molecule microarray, higher = more signal.
Assay [17] in a line: probe aShh binding to arrayed compounds – biochemical, biotinylated probe, 635/667 nm fluorescence, primary screen (AID 1114).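 Note: probe is biotin-labelled aShh protein from a stem cell growth factor screen; measures binding of labelled protein to compounds printed on the slide; score merges feature fluorescence at 667 nm with signal-to-noise.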 To be noted: small-molecule microarray, higher = more signal.
Assay [18] is described as follows: probe aNog binding to arrayed compounds – biochemical, biotinylated probe, 635/667 nm fluorescence, primary screen (AID 1115).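 Note: probe is biotinylated aNog protein used at 0.15 µg/mL for 1 h at 4 C; z-score combines 667 nm fluorescence of each spot with its signal to noise.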 The settings on record: small-molecule microarray, higher = more signal.
Assay [19] concerns the target Torsin-1A-interacting protein 1 (Homo sapiens) (UniProt Q5JTV8). The assay is described as follows: compound microarray binding of lysate hLAP1 – cell lysate, small-molecule microarray, COS7 lysate, 635/667 nm fluorescence, primary screen (AID 1116). To be noted: 635 nm fluorescence, higher = more signal.
Assay [20] addresses Alpha-bungarotoxin (Bungarus multicinctus) (UniProt P60615). The assay is described as follows: compounds binding labelled alpha-BTX control protein – biochemical, small-molecule microarray, Alexa647 label, 635/667 nm fluorescence, artefact control for SMM control protein annotation, profiling panel (AID 1117). To be noted: alpha-BTX-A647 binding fluorescence, higher = more signal.

The structures appear in SMILES notation. The source made the active and inactive calls.

Sequence of Left-right determination factor 2 (Homo sapiens) (O00292 whole entry, looked up): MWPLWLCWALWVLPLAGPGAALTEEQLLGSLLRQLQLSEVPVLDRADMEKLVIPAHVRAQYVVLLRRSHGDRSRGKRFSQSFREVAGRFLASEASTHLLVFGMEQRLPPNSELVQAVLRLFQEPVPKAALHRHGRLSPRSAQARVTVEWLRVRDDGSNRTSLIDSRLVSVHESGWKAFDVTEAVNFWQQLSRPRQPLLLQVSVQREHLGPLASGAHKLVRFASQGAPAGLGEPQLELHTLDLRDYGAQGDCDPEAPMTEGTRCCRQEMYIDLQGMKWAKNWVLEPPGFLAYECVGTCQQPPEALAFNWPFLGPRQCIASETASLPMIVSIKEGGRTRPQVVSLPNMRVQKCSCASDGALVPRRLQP
Sequence of Dickkopf-related protein 1 (Homo sapiens) (O94907 whole entry, looked up): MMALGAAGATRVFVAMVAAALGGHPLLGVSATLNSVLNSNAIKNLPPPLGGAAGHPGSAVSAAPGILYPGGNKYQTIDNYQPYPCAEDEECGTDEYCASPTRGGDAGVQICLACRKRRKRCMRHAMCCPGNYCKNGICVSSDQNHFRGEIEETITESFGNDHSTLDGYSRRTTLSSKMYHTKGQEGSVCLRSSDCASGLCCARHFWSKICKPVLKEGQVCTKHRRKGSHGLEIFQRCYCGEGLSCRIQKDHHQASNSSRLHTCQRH
Sequence of Torsin-1A-interacting protein 1 (Homo sapiens) (Q5JTV8 whole entry, looked up): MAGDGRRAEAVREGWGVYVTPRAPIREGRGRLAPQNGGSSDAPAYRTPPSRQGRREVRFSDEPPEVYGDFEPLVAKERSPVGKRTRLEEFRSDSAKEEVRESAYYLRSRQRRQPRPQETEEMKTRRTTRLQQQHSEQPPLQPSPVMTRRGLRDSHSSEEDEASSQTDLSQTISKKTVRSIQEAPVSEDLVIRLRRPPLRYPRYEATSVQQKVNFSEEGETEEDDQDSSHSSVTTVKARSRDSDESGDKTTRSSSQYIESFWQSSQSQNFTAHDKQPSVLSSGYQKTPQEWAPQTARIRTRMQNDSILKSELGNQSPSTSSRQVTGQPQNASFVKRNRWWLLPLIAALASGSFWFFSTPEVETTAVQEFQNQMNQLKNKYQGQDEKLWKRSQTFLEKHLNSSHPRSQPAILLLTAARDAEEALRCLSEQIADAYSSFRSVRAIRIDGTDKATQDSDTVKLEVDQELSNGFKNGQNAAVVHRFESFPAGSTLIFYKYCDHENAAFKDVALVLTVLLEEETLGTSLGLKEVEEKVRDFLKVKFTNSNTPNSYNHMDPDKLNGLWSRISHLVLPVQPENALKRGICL
Sequence of Follistatin-related protein 3 (Homo sapiens) (O95633 whole entry, looked up): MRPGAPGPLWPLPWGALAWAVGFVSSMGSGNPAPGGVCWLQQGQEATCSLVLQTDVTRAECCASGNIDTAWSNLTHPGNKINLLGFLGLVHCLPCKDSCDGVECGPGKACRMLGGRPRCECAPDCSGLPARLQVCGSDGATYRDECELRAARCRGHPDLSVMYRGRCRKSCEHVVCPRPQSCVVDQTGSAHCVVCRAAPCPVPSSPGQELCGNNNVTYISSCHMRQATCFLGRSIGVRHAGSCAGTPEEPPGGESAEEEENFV
Sequence of Epidermal growth factor receptor (Homo sapiens) (P00533 whole entry, looked up): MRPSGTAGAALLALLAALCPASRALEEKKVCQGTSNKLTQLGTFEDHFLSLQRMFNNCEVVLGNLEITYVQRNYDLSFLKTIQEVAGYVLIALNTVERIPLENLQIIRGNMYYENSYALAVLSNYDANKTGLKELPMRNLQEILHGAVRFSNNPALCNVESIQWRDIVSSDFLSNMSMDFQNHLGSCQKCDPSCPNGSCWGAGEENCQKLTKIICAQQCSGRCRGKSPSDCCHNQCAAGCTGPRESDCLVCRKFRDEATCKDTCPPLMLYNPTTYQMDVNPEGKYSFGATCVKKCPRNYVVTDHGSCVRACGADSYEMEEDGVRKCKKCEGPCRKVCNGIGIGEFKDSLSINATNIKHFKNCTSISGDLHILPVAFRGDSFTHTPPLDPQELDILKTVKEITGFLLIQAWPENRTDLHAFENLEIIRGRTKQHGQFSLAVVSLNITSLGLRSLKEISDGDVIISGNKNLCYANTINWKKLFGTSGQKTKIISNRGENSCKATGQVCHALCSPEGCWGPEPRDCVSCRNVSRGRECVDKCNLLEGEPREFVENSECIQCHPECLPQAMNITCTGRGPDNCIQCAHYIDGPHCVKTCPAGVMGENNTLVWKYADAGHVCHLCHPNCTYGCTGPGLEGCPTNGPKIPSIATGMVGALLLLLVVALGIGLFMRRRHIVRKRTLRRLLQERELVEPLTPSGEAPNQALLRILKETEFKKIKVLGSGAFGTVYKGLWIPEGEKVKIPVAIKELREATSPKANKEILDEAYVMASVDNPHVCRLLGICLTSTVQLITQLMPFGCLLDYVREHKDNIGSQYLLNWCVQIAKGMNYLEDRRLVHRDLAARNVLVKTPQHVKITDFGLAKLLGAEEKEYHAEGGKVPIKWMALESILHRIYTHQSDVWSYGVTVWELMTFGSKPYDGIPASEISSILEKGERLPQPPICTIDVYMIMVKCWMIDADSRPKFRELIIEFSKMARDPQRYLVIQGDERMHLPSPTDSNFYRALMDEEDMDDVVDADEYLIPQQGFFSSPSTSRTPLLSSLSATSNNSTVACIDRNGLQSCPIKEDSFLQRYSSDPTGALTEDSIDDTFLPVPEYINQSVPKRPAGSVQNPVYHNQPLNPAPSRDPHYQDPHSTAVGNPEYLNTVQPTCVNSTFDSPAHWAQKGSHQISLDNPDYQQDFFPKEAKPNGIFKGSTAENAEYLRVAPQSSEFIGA
Sequence of Fibroblast growth factor 10 (Homo sapiens) (O15520 whole entry, looked up): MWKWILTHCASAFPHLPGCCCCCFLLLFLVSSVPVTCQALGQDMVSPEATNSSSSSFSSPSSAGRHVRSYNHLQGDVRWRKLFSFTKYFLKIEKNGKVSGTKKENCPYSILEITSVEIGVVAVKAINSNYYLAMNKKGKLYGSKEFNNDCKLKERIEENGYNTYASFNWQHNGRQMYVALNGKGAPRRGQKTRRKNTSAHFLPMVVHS
Sequence of Alpha-bungarotoxin (Bungarus multicinctus) (P60615 whole entry, looked up): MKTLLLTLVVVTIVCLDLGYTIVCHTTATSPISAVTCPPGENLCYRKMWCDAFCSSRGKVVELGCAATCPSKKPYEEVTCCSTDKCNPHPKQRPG

Take `COC(=O)c1c2oc(c1C(=O)OC)C(=O)N(Cc1ccccc1)Cc1cn(nn1)C[C@H](Cc1ccccc1)NC(=O)N[C@H](CO)CC2`: the composite z-score was 0.909 in [1]; -0.0239 in assay [2]; -0.342 in [3]; 0.247 in assay [5]; 0.278 in assay [6]; 0.0933 in [7]. The composite z-score in assay [8] is 0.111; in [9], -0.0193; in [10] it was 0.0809; in assay [11], 0.196; in [13], 0.269; in assay [14], -0.201. Further, the composite z-score in assay [15] is -0.464; in assay [16], -0.0194; in assay [17], -0.367; in [18], -0.359; in [19] it was 0.678; in assay [20], -0.129. The z-score in assay [4] is -2.12 (inactive); in assay [12], -0.533.
Regarding `CCOC(=O)C1=CC[C@@H](c2ccccc2C(F)(F)F)N(S(=O)(=O)c2ccc(C)cc2)[C@H]1c1ccc(C#N)cc1`, the composite z-score in [1] was 0.668; in [2] it was 0.648; in assay [3], 0.276; in [5] it was 0.719; in assay [6], 1.2; in [7], 0.593. The composite z-score in assay [8] was found to be 0.772; in [9], 0.35; in assay [10], 0.307; in assay [11], 0.325; in assay [13], 0.327; in assay [14], 1.63. The composite z-score is 0.697 in [15]; -0.0152 in assay [16]; -0.283 in assay [17]; -0.301 in [18]; 0.408 in assay [19]; 0.969 in assay [20]. Besides, the z-score in assay [4] is -0.476 (inactive); in [12] it was 0.65.
In the case of `CCCCCCCCCCC(O)C1C=CC2C(=O)N(C)C(=O)C2N1Nc1ccc([N+](=O)[O-])cc1[N+](=O)[O-]` (stereo not given), the composite z-score is 0.781 in [1]; 0.899 in [2]; 0.905 in assay [3]; 0.141 in [5]; 0.461 in assay [6]; -0.497 in assay [7]. Further, the composite z-score was 0.323 in assay [8]; -0.57 in assay [9]; 0.894 in assay [10]; 1.38 in assay [11]; -0.323 in assay [13]; 1.62 in [14]. Further, the composite z-score in assay [15] is 1.05; in [16] it was 0.0308; in assay [17], 0.151; in assay [18] it was 0.441; in assay [19] it was 1.83; in assay [20] it was 1.18. Further, the z-score in [4] was 1.62 (inactive); in [12], -1.06.
In the case of `COCCCNC(=O)[C@@]1(Cc2ccccc2N=[N+]=[N-])N=C(c2ccc(OCCCO)cc2)O[C@H]1c1ccccc1`, the composite z-score in assay [1] was 1.55; in assay [2], 0.231; in assay [3], 1.01; in assay [5], 0.911; in assay [6], 1.28; in assay [7] it was -0.338. Moreover, the composite z-score is 0.402 in [8]; 0.157 in [9]; 1.14 in assay [10]; 1.41 in [11]; -0.394 in [13]; 0.906 in assay [14]. For the same compound, the composite z-score in assay [15] was -0.257; in assay [16], 0.269; in assay [17], 0.142; in assay [18] it was 1.76; in assay [19] it was 1.63; in [20], 0.643. The z-score was 0.181 (inactive) in [4] and -1.54 in [12].
With `Cc1ccc(S[C@]2(C(=O)NCC(F)(F)F)CC(=O)N(Cc3ccccc3)[C@@H]2c2ccc(CO)cc2I)cc1`, the composite z-score in assay [1] was 1.37; in assay [2], 0.307; in assay [3] it was 0.264; in [5] it was -0.376; in assay [6] it was -0.342; in [7], -0.592. Moreover, the composite z-score in assay [8] was -0.507; in assay [9] it was -0.813; in [10], 0.548; in assay [11], 0.503; in assay [13] it was -0.842; in assay [14] it was -0.0153. Besides, the composite z-score is 0.517 in assay [15]; -0.0203 in assay [16]; -0.0362 in assay [17]; 0.358 in assay [18]; 0.349 in [19]; 1.36 in [20]. In addition, the z-score in [4] is -0.432 (inactive); in [12], -2.48.
With `CC1CC/C=C\[C@H]2OC34C=CCN(C(C)C)C(=O)[C@H]3N(CCCCCCO)C(=O)[C@@H]4C2C(=O)O1` (stereo not given in full), the composite z-score is 0.733 in [1]; -0.242 in [2]; 0.417 in assay [3]; -1.16 in assay [5]; -1.22 in assay [6]; -0.755 in assay [7]. The composite z-score in [8] was -0.931; in [9] it was -1.24; in assay [10], 0.25; in assay [11], -1.9; in assay [13], -0.83; in [14], -0.295. The composite z-score in assay [15] is 0.571; in assay [16], -0.15; in assay [17], -0.117; in [18], 0.0595; in assay [19], -0.673; in assay [20], -0.706. For the same compound, the z-score in assay [4] is -0.935 (inactive); in assay [12], -0.729.

These data come from PubChem BioAssay.
